Data as given in PubChem BioAssay.
Values without a mark were called inactive. Activity calls are given as the source filed them.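 Rule for the calls, unless noted: active = inhibition above 50%; inactive = the rest.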

Test system: not listed separately
Assay: HepG2 cytotoxicity, primary screen, cytotoxicity control for P. falciparum antimalarial project, cell-based, ATP luminescence (AID 2303);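 note: 0% = DMSO wells and 100% = digitonin-killed cells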
Conditions: HepG2 viability, 24-48 h, at 10 µM, active compounds read high

SMILES | inhibition
CC(C)c1ccc(C(NC(=O)C2CCCCC2)c2ccc3cccnc3c2O)cc1 (stereo not drawn) | 46%
O=C(/C=C/c1ccc(Cl)c(Cl)c1)NCCCCCCN1CCN(C(=O)Nc2ccc(OC(F)F)cc2)CC1 | 44%
COc1cc2ncnc(Nc3ccc(Br)c(Cl)c3)c2cc1OC | 22%
COc1cccc(C=CC(=O)N(CCN)Cc2ccccc2)c1 | -14%
c1cc(COc2ccc(C3=NCCN3)cc2)nc(COc2ccc(C3=NCCN3)cc2)c1 | 8%
O=C(Nc1cc(C(F)(F)F)cc(C(F)(F)F)c1)Nc1ccc(Cl)c(Cl)c1 | 58% (active)
Cc1cccc2[nH]c(-c3cccc(-c4cccc(NC(=O)Cc5cnc[nH]5)c4)c3)nc12 | 32%
Cc1cc(N2CCCC2)nc(Nc2ccc(NC(=O)C3CCCC3)cc2)n1 | 27%
CCNC(=O)c1ccc2c(c1)c(C)c(C)n2Cc1ccc(F)cc1 | 25%
O=C(c1cc(-c2ccccc2O)on1)N1CCN(C(c2ccccc2)c2ccccc2)CC1 | 12%
CCOC(=O)NCC(=O)Nc1cccc(-c2cccc(-c3nc4ccc(C(F)(F)F)cc4[nH]3)c2)c1 | 59% (active)
CN1CCCC(CN2CCN(Cc3ccc(-c4ccc(-c5nc6ccccc6[nH]5)s4)cc3)CC2)C1 (stereo not drawn) | 57% (active)
Cc1cccc2[nH]c(-c3ccc(-c4cccc(CN5CCC(C(N)=O)CC5)c4)cc3)nc12 | 9%
Cc1c(F)cc(C(=O)NC2CC2)cc1-c1ccc2c(cnn2S(=O)(=O)c2cccs2)c1 | 32%
CC(C)Nc1cc(C(=O)N[C@@H](Cc2ccccc2)[C@H](O)CNC2CCOCC2)c(F)c(N2CCCCS2(=O)=O)c1 | 2%
Cc1cnc(NCC2CCCCC2)nc1NCC(=O)Nc1ccccc1 | 21%
FC(F)(F)c1cccc(NC(=S)NN=Cc2ccccn2)c1 | 29%
OC1(c2ccc(Br)cc2)CCN(C2CCN(Cc3ccccc3)CC2)CC1 | 8%
CCOc1ccc2nc(C)cc(NN=Cc3ccncc3)c2c1 | 8%
COc1ccc2nccc([C@@H](O)CN3CCC(NCc4cc5ccccc5o4)CC3)c2c1 | 17%

SMILES | inhibition
COc1ccc(C(=O)Nc2ccc3oc(-c4ccc(C(F)(F)F)cc4)cc3c2)cc1CCCN(C)C | 98% (active)
CCc1cn(C)c2c(N3CCCC3=O)cc(C(=O)N[C@@H](Cc3ccccc3)[C@H](O)CNC(C)(C)c3cccc(OC)c3)cc12 | 9%
O=C(Nc1cccc(-c2ccc(CN3CCCC3)cc2)c1)c1ccc(F)cc1 | 23%
CCC(CC)OC(=O)C(C)c1cccc(C(=O)c2ccccc2)c1 (stereo not drawn) | -8%
N#Cc1ccc2c(c1)CCN(CCC1CCC(NC(=O)/C=C/c3cnc4ccccc4c3)CC1)CC2 (stereo not drawn) | 22%
CN1CCC(N2CCN(Cc3ccc(-c4cccc(-c5nc6ccc(F)cc6[nH]5)c4)cc3)CC2)CC1 | 67% (active)
CC(C)(C)c1ccc2nc(-c3ccc(C(=O)NCc4cccc(C(F)(F)F)c4)cc3)[nH]c2c1 | 9%
CCN1CCN(c2cc(C)c3cc(NC(=O)c4cccc([N+](=O)[O-])c4)ccc3n2)CC1 | 74% (active)
N=C(N)c1cc(Cl)cc(NC(=O)Nc2cc(Cl)cc(C(=N)N)c2)c1 | 4%
N#Cc1ccc2c(c1)CCN(CCC1CCC(NC(=O)Nc3ccncc3)CC1)C2 (stereo not drawn) | 6%
CCc1ccc(NC(=O)C=NN=C(N)N)cc1 | 13%
Cc1ccn2c(N(Cc3ccccc3)C(=O)c3ccc(Cl)c(Cl)c3)c(-c3ccccc3)nc2c1 | -20%
O=C(c1cccc(COc2ccc3c(c2)CCN(C2CCCC2)CC3)c1)N1CCN(c2ccncc2)CC1 | 49%
CCCCCCCN1CC[C@H](CC(=O)Nc2ccnc3ccc(OC)cc23)[C@@H](CC)C1 | 14%
CCCCCCN1CCC(NCc2ccc(OCCN3CCCC3)cc2)CC1 | 23%
COc1cccc2cc(C(=O)N[C@@H](CC(C)C)C(=O)N[C@H](/C=N/NC(=O)OC(C)(C)C)CC(C)C)oc12 | 8%
OC(CNCc1cccc(Oc2ccc(Cl)cc2)c1)c1cccc(C(F)(F)F)c1 (stereo not drawn) | -1%
COc1ccc(-c2ccc(NC(=O)c3cccc(C#N)c3)cc2)cc1CN1CCNCC1 | 30%
COC(=O)CNC(c1ccccc1)c1cc(Br)ccc1NC(=O)c1ccccc1Br (stereo not drawn) | 10%

Target: L-lactate dehydrogenase (Plasmodium falciparum (isolate CDC / Honduras)) (UniProt Q27743)
Assay: PfLDH activity inhibition – cell lysate, 3D7 strain, counter-screen for P. falciparum growth inhibition project (AID 2304; call rule not given here;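 note: 0% = vehicle and 100% = reference inhibitor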)
Conditions: P. falciparum 3D7 crude extract, LDH APAD/NBT absorbance; at 2 µM; active compounds read high

Chain of L-lactate dehydrogenase (Plasmodium falciparum (isolate CDC / Honduras)) (Q27743 whole entry, looked up): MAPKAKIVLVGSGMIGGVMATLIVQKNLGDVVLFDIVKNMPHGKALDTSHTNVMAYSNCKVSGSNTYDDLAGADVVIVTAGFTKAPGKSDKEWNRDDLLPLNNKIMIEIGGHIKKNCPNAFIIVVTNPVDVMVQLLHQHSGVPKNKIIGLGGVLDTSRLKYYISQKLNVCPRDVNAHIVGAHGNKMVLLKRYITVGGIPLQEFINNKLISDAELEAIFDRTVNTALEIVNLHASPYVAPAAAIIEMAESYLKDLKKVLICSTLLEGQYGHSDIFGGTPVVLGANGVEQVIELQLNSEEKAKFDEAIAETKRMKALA

SMILES | inhibition [%]
CC(C)c1ccc(C(NC(=O)C2CCCCC2)c2ccc3cccnc3c2O)cc1 (stereo not drawn) | -8
O=C(/C=C/c1ccc(Cl)c(Cl)c1)NCCCCCCN1CCN(C(=O)Nc2ccc(OC(F)F)cc2)CC1 | -4
COc1cc2ncnc(Nc3ccc(Br)c(Cl)c3)c2cc1OC | 6
COc1cccc(C=CC(=O)N(CCN)Cc2ccccc2)c1 | -3
c1cc(COc2ccc(C3=NCCN3)cc2)nc(COc2ccc(C3=NCCN3)cc2)c1 | -2
O=C(Nc1cc(C(F)(F)F)cc(C(F)(F)F)c1)Nc1ccc(Cl)c(Cl)c1 | 0
Cc1cccc2[nH]c(-c3cccc(-c4cccc(NC(=O)Cc5cnc[nH]5)c4)c3)nc12 | -4
Cc1cc(N2CCCC2)nc(Nc2ccc(NC(=O)C3CCCC3)cc2)n1 | 1
CCNC(=O)c1ccc2c(c1)c(C)c(C)n2Cc1ccc(F)cc1 | -1
O=C(c1cc(-c2ccccc2O)on1)N1CCN(C(c2ccccc2)c2ccccc2)CC1 | 1
CCOC(=O)NCC(=O)Nc1cccc(-c2cccc(-c3nc4ccc(C(F)(F)F)cc4[nH]3)c2)c1 | -2
CN1CCCC(CN2CCN(Cc3ccc(-c4ccc(-c5nc6ccccc6[nH]5)s4)cc3)CC2)C1 (stereo not drawn) | -8
Cc1cccc2[nH]c(-c3ccc(-c4cccc(CN5CCC(C(N)=O)CC5)c4)cc3)nc12 | 6
Cc1c(F)cc(C(=O)NC2CC2)cc1-c1ccc2c(cnn2S(=O)(=O)c2cccs2)c1 | -4
CC(C)Nc1cc(C(=O)N[C@@H](Cc2ccccc2)[C@H](O)CNC2CCOCC2)c(F)c(N2CCCCS2(=O)=O)c1 | -2
Cc1cnc(NCC2CCCCC2)nc1NCC(=O)Nc1ccccc1 | 0
FC(F)(F)c1cccc(NC(=S)NN=Cc2ccccn2)c1 | -7
OC1(c2ccc(Br)cc2)CCN(C2CCN(Cc3ccccc3)CC2)CC1 | 8
CCOc1ccc2nc(C)cc(NN=Cc3ccncc3)c2c1 | 0
COc1ccc2nccc([C@@H](O)CN3CCC(NCc4cc5ccccc5o4)CC3)c2c1 | 4

SMILES | inhibition [%]
COc1ccc(C(=O)Nc2ccc3oc(-c4ccc(C(F)(F)F)cc4)cc3c2)cc1CCCN(C)C | -1
CCc1cn(C)c2c(N3CCCC3=O)cc(C(=O)N[C@@H](Cc3ccccc3)[C@H](O)CNC(C)(C)c3cccc(OC)c3)cc12 | -1
O=C(Nc1cccc(-c2ccc(CN3CCCC3)cc2)c1)c1ccc(F)cc1 | 4
CCC(CC)OC(=O)C(C)c1cccc(C(=O)c2ccccc2)c1 (stereo not drawn) | 6
N#Cc1ccc2c(c1)CCN(CCC1CCC(NC(=O)/C=C/c3cnc4ccccc4c3)CC1)CC2 (stereo not drawn) | -1
CN1CCC(N2CCN(Cc3ccc(-c4cccc(-c5nc6ccc(F)cc6[nH]5)c4)cc3)CC2)CC1 | -1
CC(C)(C)c1ccc2nc(-c3ccc(C(=O)NCc4cccc(C(F)(F)F)c4)cc3)[nH]c2c1 | -1
CCN1CCN(c2cc(C)c3cc(NC(=O)c4cccc([N+](=O)[O-])c4)ccc3n2)CC1 | -3
N=C(N)c1cc(Cl)cc(NC(=O)Nc2cc(Cl)cc(C(=N)N)c2)c1 | -7
N#Cc1ccc2c(c1)CCN(CCC1CCC(NC(=O)Nc3ccncc3)CC1)C2 (stereo not drawn) | -4
CCc1ccc(NC(=O)C=NN=C(N)N)cc1 | -2
Cc1ccn2c(N(Cc3ccccc3)C(=O)c3ccc(Cl)c(Cl)c3)c(-c3ccccc3)nc2c1 | -7
O=C(c1cccc(COc2ccc3c(c2)CCN(C2CCCC2)CC3)c1)N1CCN(c2ccncc2)CC1 | -8
CCCCCCCN1CC[C@H](CC(=O)Nc2ccnc3ccc(OC)cc23)[C@@H](CC)C1 | -4
CCCCCCN1CCC(NCc2ccc(OCCN3CCCC3)cc2)CC1 | 0
COc1cccc2cc(C(=O)N[C@@H](CC(C)C)C(=O)N[C@H](/C=N/NC(=O)OC(C)(C)C)CC(C)C)oc12 | -2
OC(CNCc1cccc(Oc2ccc(Cl)cc2)c1)c1cccc(C(F)(F)F)c1 (stereo not drawn) | 3
COc1ccc(-c2ccc(NC(=O)c3cccc(C#N)c3)cc2)cc1CN1CCNCC1 | 8
COC(=O)CNC(c1ccccc1)c1cc(Br)ccc1NC(=O)c1ccccc1Br (stereo not drawn) | -1
